Reference: PubChem BioAssay AID1347071 (National Center for Advancing Translational Sciences (NCATS), 2019)
Out of some 410,000 compounds screened, about 260 (0.063%) were called active. A call without a number means that no potency is given here. Another 2% or so got no clear call; they are omitted. Calls follow the shape of the dose curve; as a rule, active = well fitted activation curve with a large enough effect; inconclusive = small, poorly fitted or top-dose-only effect; inactive = no such curve, though single readings can be large or run the other way. For the sample, actives were picked, then their nearest neighbours and some compounds at random.

experiment: qHTS for compounds that reverse cellular toxicity of Amyloid beta (A-beta) peptide in yeast: Primary Screen; details: yeast expressing A-beta42, growth rescue, OD600, 48 h; series mostly up to 46.1 µM; also: nearly all actives have a fitted effect of over 55% in size
Text: The A-beta peptide is produced by the processing of the amyloid precursor protein (APP) by two proteases, beta and gamma secretases. […] A-beta42 is regarded as the most amyloidogenic form due to its hydrophobicity; however, precisely how A-beta42 induces neurotoxicity is unclear. To understand further this biology and its potential therapeutic implications for human neurodegenerative disease, a quantitative high-throughput screen for compounds that reverse the cellular toxicity of the A-beta peptide was developed. A yeast based screen was used because it recapitulates the salient feature of protein mis-folding disorder accurately. This cell-based phenotypic screen provides a significant, unbiased advantage by letting the compounds and models inform us which proteins or pathways are most relevant. The ideal chemical candidates would therefore have activity in both our primary yeast and secondary neuronal toxicity assays, as well as in mouse models. They will be valuable tools for dissecting diverse protein homeostasis pathologies and could potentially become the focus for future pre-clinical development. For this luminescence assay, inhibition of A-beta rescues the toxic effect in the yeast cell, resulting in increase of signals and the desired phenotype of "Activator". This screen is run against the Molecular Libraries Small Molecule Repository (MLSMR) and the NCGC Sytravon Library Collection.
NIH Chemical Genomics Center [NCGC]
NIH Molecular Libraries Probe Centers Network [MLPCN]
Assay Submitter (PI): Susan Lindquist, Whitehead Institute, Massachusetts Institute of Technology
[1] Vassar R,et al (1999). Beta-secretase cleavage of Alzheimer's amyloid precursor protein by the transmembrane aspartic protease BACE. Science. 286: 735-741.
[2] Yan R, et al (1999). Membrane-anchored aspartyl protease with Alzheimer's disease beta-secretase activity. Nature. 402: 533-536.
Two and a half microliter / well of yeast growth medium were dispensed in a 1536 assay plate. Compounds were pinned using the Kalypsys robotic system followed by addition of 2.5 uL / well yeast solution. The assay plates were incubated at 30 C. After 48 hr, the absorbance signal at 600 nm was obtained using the PerkinElmer ViewLux plate reader to assess yeast growth. The data was normalized to the positive control of an equimolar mixture of ferric chloride (FeCl3) and clioquinol and to the negative control DMSO.
Potency is read from the fitted curve at half-maximal effect.

Compound | Potency
COc1cccc(-n2cc(C(=O)NCc3cccc(Cl)c3)c3ccccc3c2=O)c1 | inactive
O=C1[C@H]2[C@@H](c3ccc(C(F)(F)F)cc3)N[C@]3(CCCN(Cc4ccc(Cl)cc4)C3=O)[C@H]2C(=O)N1Cc1ccccc1 | 8.91 µM (active)
CCc1ccccc1NC(=O)N1CCN(C(=O)c2nsc3ccccc23)CC1 | inactive
CCS(=O)(=O)N1CCc2cc(C(=O)NCc3ccc(OC)cc3)ccc21 | inactive
CCc1cc2c(cc3c(=O)n(CC(=O)NCc4cccc(Cl)c4)nc(CC)n32)s1 | inactive
COc1ccc(OC)c(CNC(=O)Cn2nc(C)c3c(C)n(-c4ccccc4)nc3c2=O)c1 | inactive
O=C(NC1CCCCC1)c1ccc2c(c1)N(Cc1ccc(Cl)cc1)C(=O)c1ccccc1S2=O (configuration not stated) | inactive
O=C(CCC1N=C2c3ccccc3N=C(SCc3ccccc3F)N2C1=O)NCCc1ccccc1 (configuration not stated) | inactive
COc1cccc(CNCc2c(C(=O)O)n(Cc3ccc(C)cc3)c3cc(C)ccc23)c1OC | inactive
COc1ccc(OC)c(CCNC(=O)CCCn2c(=O)c3cccn3c3cccnc32)c1 | inactive
COc1cc(-c2noc(-c3ccc(N4CCCC4)c([N+](=O)[O-])c3)n2)cc(OC)c1OC | inactive
COC(=O)c1ccc(C2C(C(=O)Nc3ccccc3)=C(C)Nc3nc4ccccc4n32)cc1 (configuration not stated) | inactive
CCOc1ccc(CNC(=O)c2cc(=O)[nH]c3ccc(S(=O)(=O)N4CCCCC4)cc23)cc1 | inactive
CCC1CCCCN1C(=O)Cn1c(=O)n(CCCCCC(=O)NCc2ccccc2)c(=O)c2sccc21 (configuration not stated) | inactive
Cc1ccc2nc(COc3cccc(NC(=O)c4cccc(Cl)c4)c3)cc(=O)n2c1 | inactive
Cc1ccc(-c2nc3ccccn3c2Nc2c(C)cccc2C)o1 | inactive
CCOCCCn1c(SCC(=O)Nc2ccc(CC)cc2)nc2ccccc2c1=O | inactive
O=C(CSc1nccc(=O)[nH]1)Nc1ccc(N2CCOCC2)c(Cl)c1 | inactive
COCCN(Cc1ccco1)C(=O)Cn1ncc2c([nH]c3ccccc32)c1=O | inactive

Compound | Potency
COCCn1c(CCC(=O)Nc2cc(C)ccc2C)nc2cccnc21 | inactive
Cc1ccc(C)c(Nc2nnc(-c3ccc(C)c(S(=O)(=O)N4CCCCC4)c3)c3ccccc23)c1 | inactive
O=S(=O)(Nc1ccc2nc(-c3cccc(Cl)c3)oc2c1)c1ccccc1 | inactive
COCCn1c(SCC(=O)c2cc(C)ccc2C)nc2cc(C(=O)NC3CCCC3)ccc2c1=O | inactive
O=C(CSc1nnc(-c2ccccc2F)o1)Nc1cccc(C(F)(F)F)c1 | inactive
CC1=C(C(=O)Nc2ccccc2Cl)C(c2cccs2)n2ncnc2N1 (configuration not stated) | inactive
CCCC12CN3CC(C)(CN(C1)C3c1ccccc1Cl)C2=O (configuration not stated) | inactive
Cn1c(=O)n(Cc2c(F)cccc2Cl)c(=O)c2c1nc1n2CCN1c1ccc(F)cc1 | inactive
COc1cc(OC)c(OC)cc1/C=C/c1nc2cc3ccccc3cc2c(=O)n1-c1ccc(F)c(Cl)c1 | inactive
COc1cc2c(cc1OC)C(COc1ccc(F)cc1)N(C(=O)c1ccccc1F)CC2 (configuration not stated) | inactive
Cc1ccc(C2c3[nH]c4ccccc4c3CCN2C(=O)c2cccc(C)c2)cc1 (configuration not stated) | inactive
COc1ccc(Cn2ccn(CC(=O)Nc3cc(C)ccc3C)c(=O)c2=O)cc1 | inactive
COc1ccccc1NC(=O)c1sc2nc(C)c(C(=O)Nc3ccc(Cl)cc3)c(-c3ccc(Br)cc3)c2c1N | inactive
Cc1onc(-c2ccc(F)cc2F)c1C(=O)Nc1cccc(C(F)(F)F)c1 | inactive
CCn1c2c(c(=O)n3ncc(C(=O)N4CCN(c5ccccc5)CC4)c13)CN(Cc1ccc(OC)cc1)CC2 | inactive
CN(Cc1ccccc1)C(=O)c1cc2c(=O)n(C)c3ccccc3c2s1 | inactive
O=C(NC1CC(=O)N(c2ccc(Cl)cc2)C1)C1CCCC1 (configuration not stated) | inactive
O=C(Nc1c(C(=O)N2CCN(c3ccc(F)cc3)CC2)oc2ccccc12)c1ccco1 | inactive
Cc1ccc(-n2nnnc2CNC(=O)c2ccccc2C)cc1C | inactive

Compound | Potency
COc1ccc(OC)c(-c2noc(N3CCN(c4cc(Cl)ccc4C)CC3)n2)c1 | inactive
CCN(C(=O)Cn1cc(S(=O)(=O)N2CCN(c3ccccc3F)CC2)c2ccccc2c1=O)c1ccc(C)c(C)c1 | inactive
COc1ccc(-c2cn3nc(N4CCCC(C(=O)NCCCOC(C)C)C4)sc3n2)cc1 (configuration not stated) | inactive
CCOC(=O)c1cc(NC(=O)c2ccc(F)cc2)c(=O)n2c1oc1ccccc12 | inactive
O=C(NC1(C(F)(F)F)N=C(c2ccccc2)N(C2CCCCC2)C1=O)c1ccccc1F (configuration not stated) | inactive
CCCCCn1c(=O)[nH]c2cc(C(=O)NCCN(C)CCCC)ccc2c1=O | inactive
CC(C)S(=O)(=O)c1oc(-c2ccc(F)cc2)nc1S(=O)(=O)c1ccc(F)cc1 | inactive
CCOC(=O)c1ccc(N2C(=O)c3n[nH]c(-c4ccco4)c3C2c2ccc(O)cc2)cc1 (configuration not stated) | inactive
COc1cccc(CN2CCc3nc(SCC(=O)Nc4ccccc4)[nH]c(=O)c3C2)c1 | inactive
COc1cc(CNCCSc2nnnn2C)ccc1OCc1ccc(Cl)cc1Cl | inactive
Cc1ccc(OCCn2c(CNc3ccccc3C)nc3ccccc32)cc1 | inactive
COc1cccc(C(=O)NC2(C(F)(F)F)C(=O)Nc3c2c(=O)[nH]c(=O)n3-c2ccc(C)cc2)c1 (configuration not stated) | inactive
COc1ccc(-c2nc3ccccc3o2)cc1NC(=O)c1cc([N+](=O)[O-])ccc1N1CCOCC1 | inactive
O=C(CSc1ccc([N+](=O)[O-])cn1)Nc1ccc(N2CCOCC2)c(Cl)c1 | 22.4 µM (active)
Cc1ccc(Cl)cc1N1CCN(C(=O)c2cccn3c(=O)c4cc(Cl)ccc4nc23)CC1 | inactive
O=C(CSc1nccn1-c1ccc(F)cc1)Nc1cccc2ccccc12 | inactive
Cc1cc(=O)c2cc(C(=O)Nc3cccc(C)c3C)ccc2[nH]1 | inactive
CCOc1ccc(-n2c(C)nc3c(cnn3-c3ccc(C)cc3)c2=O)cc1 | inactive
Cc1cccc(N2CCN(C3=C(c4ccccc4)C(=O)c4ccccc43)CC2)c1C | inactive
